PHOSPHO1 block: PubChem AID 1565; Phosphoethanolamine/phosphocholine phosphatase (Homo sapiens), Q8TCT1; recombinant PHOSPHO1, absorbance phosphatase assay; inhibition, % at 13.3 µM; actives 1.1% (n = 290,000); in the data active = inhibition above about 60%
Target sequence (Q8TCT1 whole entry, looked up): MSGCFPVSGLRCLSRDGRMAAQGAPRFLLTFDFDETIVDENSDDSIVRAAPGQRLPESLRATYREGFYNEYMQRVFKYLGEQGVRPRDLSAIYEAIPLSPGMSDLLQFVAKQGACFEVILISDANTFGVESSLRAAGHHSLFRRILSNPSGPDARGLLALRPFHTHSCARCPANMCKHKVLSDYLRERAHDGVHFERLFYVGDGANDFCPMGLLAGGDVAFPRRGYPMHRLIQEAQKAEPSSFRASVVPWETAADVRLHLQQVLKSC
PABP1 MLLE inh: inhibitors of PABP1 MLLE–PAM2 peptide binding, primary screen, biochemical, fluorescence polarization, FITC-PAM2, GST-MLLE | inhibition, % at 20 µM | actives 0.36% (n = 360,000) | AID 588489, 2011; in the data active = inhibition above about 35%, passing the limit was not always enough;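 also: plate controls were DMSO wells with GST-MLLE for no effect and wells lacking GST-MLLE protein for full effect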
A3G deaminase: APOBEC3G DNA deaminase inhibitors, primary screen, biochemical, fluorescence, single-stranded DNA substrate, uHTS; inhibition, % at 20 µM; actives 0.28% (n = 330,000); recombinant A3G, ssDNA deamination FAM/TAMRA fluorescence; DNA dC->dU-editing enzyme APOBEC-3G (Homo sapiens), Q9HC16;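 active = inhibition of at least 40% at 20 µM, with no more than 30% in the related APOBEC3A deaminase screen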;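 also: plate controls were DMSO wells with A3G for no effect and wells lacking A3G enzyme for full effect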
APOBEC3A inh: APOBEC3A ssDNA deaminase inhibitors, primary screen, selectivity assay for APOBEC3G inhibitor project, biochemical, FAM/TAMRA oligo cleavage fluorescence | DNA dC->dU-editing enzyme APOBEC-3A (Homo sapiens), P31941 | recombinant A3A, FAM/TAMRA ssDNA deamination fluorescence | inhibition, % at 20 µM | actives 0.41% (n = 330,000) | AID 493011, 2011;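 active = at least 40% inhibition at 20 µM here, with at most 30% in a related deaminase screen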;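 also: plate controls were A3A with DMSO for no effect and wells lacking A3A enzyme for full effect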
Target sequence (P31941 whole entry, looked up): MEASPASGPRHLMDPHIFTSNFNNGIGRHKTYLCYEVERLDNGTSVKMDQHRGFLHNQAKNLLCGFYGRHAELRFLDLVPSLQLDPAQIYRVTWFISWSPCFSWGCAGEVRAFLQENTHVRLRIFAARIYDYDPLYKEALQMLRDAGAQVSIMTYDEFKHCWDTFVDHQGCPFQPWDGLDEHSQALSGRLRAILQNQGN
PABP polyA inh: PABP poly(A) RNA binding inhibitors, primary screen, biochemical, fluorescence polarization, uHTS; actives 1% (n = 290,000); Polyadenylate-binding protein 1 (Homo sapiens), P11940; calls only at 35 µM;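 also: calls also rest on retests at 20 µM and on dose response follow-up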
eIF4H inh: human eIF4H binding inhibitors, primary screen, translation initiation inhibitor project, biochemical, uHTS, fluorescence polarization. Eukaryotic translation initiation factor 4H (Homo sapiens), Q15056. eIF4H fluorescence polarization binding assay. inhibition, % at 35 µM. actives 0.94% (n = 290,000). AID 2012, 2009;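 also: calls also rest on retests at 20 µM and on dose response follow-up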
A3A conf: APOBEC3A deaminase inhibitors, retest, confirmation, selectivity assay for APOBEC3G inhibitor project, biochemical, single concentration, fluorescence readout; recombinant A3A, ssDNA deaminase UDG fluorescence assay; actives 63% (n = 1,400); AID 493151, 2011; shares compounds with APOBEC3A inh; inhibition, % at 20 µM;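 active = inhibition reaching a set limit, 80% of the first screen's cutoff, at 20 µM in any replicate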;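 also: plate controls were DMSO wells with A3A for no effect and wells lacking A3A enzyme for full effect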
UDG ctr A3A: E. coli UDG inhibitors, confirmation, counter-screen for APOBEC3A inhibitor project, biochemical, single concentration, fluorescence, FAM/TAMRA oligo | shares compounds with APOBEC3A inh | UDG counterscreen, FAM/TAMRA uracil oligo fluorescence | inhibition, % at 20 µM | 1,000 tested, under 10 active
Starred values were filed as active, the others as inactive; i = inactive; ? = inconclusive; . = no result given; + = active, no number. The list is not random: actives were taken first. Their share in the collection is about 2.6%. Unless noted, no rule for the calls is given here.

SMILES	PHOSPHO1 block	PABP1 MLLE inh	A3G deaminase	APOBEC3A inh	PABP polyA inh	eIF4H inh	A3A conf	UDG ctr A3A
COc1ccc(N/N=C(/C(C)=O)N2CCCc3ccccc32)cc1	-52	-5	-3	-1	i	4	.	.
C=CCn1c2[n+](c3ccccc3c1=O)CCCCC2	-21	-94	14	67*	i	49	52*	-2
Cc1ccc(C)c(NC(=O)c2cc[n+](C)cc2)c1	14	-129	9	79*	i	11	69*	-2
CC1=C(C(=O)OCc2ccc([N+](=O)[O-])cc2)N2C(=O)C(NC(=O)Cc3ccccc3)C2SC1 (centres undefined)	36	7	-2	50*	i	17	40*	-3
CCCCn1c(Cc2ccccc2)n[nH]c1=S	-24	2	28	-4	i	-8	.	.
CCc1cc(=O)oc2cc(C)c(CN3CCCC3)c(O)c12	4	-19	17	41*	+	77*	54*	.
O=C1CC(c2ccco2)CC(O)=C1C=Nc1cc(Cl)ccc1O (centres undefined)	-8	8	29	55*	+	92*	54*	.
Cc1cc(C)nc(SCC(=O)NC2=NC(=O)C(C)S2)n1 (centres undefined)	16	.	-6	2	i	1	.	.
CC(=O)c1cccc(S(=O)(=O)NCCC(=O)O)c1	17	9	-8	-4	i	-6	.	.
Cc1ccccc1NC(=O)CSc1ccsc1[N+](=O)[O-]	1	7	19	48*	+	?	42*	.
CCCN(CC(=O)Nc1cc(Cl)ccc1Cl)C(=O)/C=C/c1ccco1	-6	-42	-3	77*	i	-1	1	-2
Cn1c(-c2ccco2)n[nH]c1=S	-90	-7	18	2	i	-4	.	.
COc1ccc(NS(=O)(=O)c2cccc(C(=O)NN=C(C)c3ccco3)c2)cc1	.	-21	-8	-6	.	.	.	.
Oc1cccc(O)c1O	.	.	4	42*	.	.	44*	.
CCCn1c(=O)c2sccc2n2c(CCCC(=O)NCc3cccnc3)nnc12	21	2	0	-2	i	-6	.	.
CCc1cccc(OCC(=O)Nc2cc(S(=O)(=O)N3CCOCC3)ccc2N2CCCC2)c1	37	-9	-3	-5	i	-5	.	.
CCSc1nc2c(c(=O)[nH]c(=O)n2C)n1CC(O)COc1ccccc1 (centres undefined)	29	-1	-7	4	i	5	.	.
CCN1C(=NCCOC)N[C@@H](c2cccc(C(F)(F)F)c2)C(C(=O)OC)=C1C	.	-91	14	45*	.	.	80*	-2
CN(C(=O)COC(=O)CSc1ccc([N+](=O)[O-])cc1)c1ccccc1	.	23	-5	-1	.	.	.	.
Cc1ccc(C(=O)NC(C)c2ccc(-n3ccnc3)cc2)cc1 (centres undefined)	20	-1	-1	-1	i	-7	.	.
CCOC(=O)c1cn(CC(=O)Nc2cccc(F)c2)nn1	-22	19	-3	-1	i	4	.	.
CCOc1c(Br)cc(Br)cc1/C=C1\SC(N)=NC1=O	-6	-135	18	69*	i	10	82*	2
CC(C)C1Nc2ccc(C(=O)O)cc2C2C=CCC21 (centres undefined)	10	29	28	40*	i	96*	42*	6
Cc1ccc(N2C(=O)C(Cl)=C(NCc3ccccc3)C2=O)c(C)c1	8	3	-4	-1	i	-1	.	.
Cc1nn(C)c(Cl)c1CN1CCCC(CO)(Cc2ccccc2)C1 (centres undefined)	32	-3	-6	3	i	0	.	.
SMILES	PHOSPHO1 block	PABP1 MLLE inh	A3G deaminase	APOBEC3A inh	PABP polyA inh	eIF4H inh	A3A conf	UDG ctr A3A
Cc1cc(C(=O)O)ccc1-c1ccc(/C=C2\NC(=O)N(Cc3ccc(F)cc3)C2=O)o1	-21	-4	26	58*	+	81*	44*	0
CC1C/C(=C/c2ccco2)C(=O)/C(=C/c2ccco2)C1 (centres undefined)	0	.	83	91	i	81	.	.
CC(C)CCC1(CCNC(=O)c2cccs2)CCOC(C)(C)C1 (centres undefined)	16	-2	-2	0	i	-6	.	.
CN(C)c1ccc(O)c2c1CC1CC3C(N(C)C)C(=O)C(C(N)=O)=C(O)[C@@]3(O)C(=O)C1=C2O (some centres undefined)	.	10	-3	40*	.	.	-1	-3
Cc1ccc(-c2ccccc2)n1-c1ccc(C(=O)O)cc1	0	4	-5	-2	i	2	.	.
O=C(c1ccccc1)N1CCN(c2n[nH]c(=O)[nH]c2=O)CC1	12	10	0	1	i	7	.	.
N#Cc1ccccc1CN1C(=O)S/C(=C/c2cccn2-c2ccc(C(=O)O)cc2)C1=O	-1	13	14	44*	i	77	25*	-3
C=CCn1c(CNC(=O)c2cccs2)nnc1SCC(=O)Nc1ccc(C(=O)O)cc1	90*	-113	6	48*	i	6	4	.
CCn1c(=O)c(C(C)=O)nc2ccccc21	11	-2	0	2	i	-1	.	.
C[N+]12CCCCC1C(COC(=O)c1ccc3c(c1)OCO3)CCC2 (centres undefined)	-6	-107	28	58*	i	-8	48*	.
Cc1ccc(NC2=C(C(=O)c3ccccc3)N(C)S(=O)(=O)c3ccccc32)cc1	13	6	2	3	i	-11	.	.
NS(=O)(=O)c1ccc2c(c1)oc(=O)c1cc(S(N)(=O)=O)ccc12	36	3	-3	-2	i	8	.	.
Cc1ccc2oc(-c3cccc(NC(=O)c4ccc(Br)o4)c3)nc2c1	5	-4	1	2	i	-4	.	.
CC1CCN(S(=O)(=O)c2ccc(NC(=O)CN3C(=O)NC(C)(c4ccccc4)C3=O)cc2)CC1 (centres undefined)	.	-47	4	49*	.	.	-3	.

Screening results as filed in PubChem.
